Reference: PubChem BioAssay (Tox21)
Results filed as inconclusive are left out. Calls of active or inactive are those of the source. Unless noted, calls come from the whole dose curve; as a rule, active = well fitted curve in the direction sought with a large enough effect in the repeat runs; inconclusive = weak or mixed curves; inactive = no such curve, though single readings can be large; an effect the other way counts as inactive or inconclusive.

Assays:
[1] = A CellTox Green Cytotoxicity Assay to monitor cytotoxicity in HepG2 cells - 0 hour (AID 1224882); note: nearly all actives have a fitted effect of over 35% in size
In short: (§1)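 HepG2 cells, 600/well, preincubated 5 h with CellTox Green dye, then exposed to Tox21 compounds in DMSO at 37 C for up to 40 h. Dead-cell DNA fluorescence read at the indicated time point.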

[2] = A CellTox Green Cytotoxicity Assay to monitor cytotoxicity in HepG2 cells - 32 hour (AID 1224883); note: nearly all actives have a fitted effect of over 50% in size
In short: as §1

[3] = A CellTox Green Cytotoxicity Assay to monitor cytotoxicity in HEK293 cells - 8 hour (AID 1224884); note: nearly all actives have a fitted effect of over 35% in size
In short: (§2)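 HEK293 cells, 600/well, were preincubated 5 hours and then exposed to compounds at 37 C for up to 40 hours. A cell-impermeant cyanine dye staining dead-cell DNA was read by fluorescence at 0, 8, 16, 24, 32 and 40 h time points.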

[4] = qHTS RealTime-Glo MT Cell Viability Assay in HepG2 cells - 16 hour (AID 1224885); note: nearly all actives have a fitted effect of over 50% in size
In short: (§3)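 HepG2 cells (600/well) were dispensed with RealTime-Glo reagents, incubated 5 h at 37 °C, then treated with compounds in DMSO for up to 40 h. Nonlytic NanoLuc luminescence reflecting viable cells was read at each stated time point.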

[5] = qHTS RealTime-Glo MT Cell Viability Assay in HEK293 cells - 24 hour (AID 1224886); note: top concentration of the series differs between compounds; nearly all actives have a fitted effect of over 50% in size
In short: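 HEK293 cells seeded with NanoLuc/prosubstrate reagent, rested 5 h at 37 C, then dosed and kept at 37 C up to 40 h. Nonlytic real-time luminescence from viable cells read at 0, 8, 16, 24, 32 and 40 h.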

[6] = qHTS RealTime-Glo MT Cell Viability Assay in HEK293 cells - 8 hour (AID 1224887); note: top concentration of the series differs between compounds; nearly all actives have a fitted effect of over 50% in size
In short: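 600 cells/well were plated with the nonlytic NanoLuc/prosubstrate reagent, pre-incubated 5 h, then given 23 nL of compound in DMSO. Incubation at 37 C for 40 h, with luminescence from viable-cell-reduced substrate read repeatedly from 0 h.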

[7] = A CellTox Green Cytotoxicity Assay to monitor cytotoxicity in HEK293 cells - 16 hour (AID 1224888); note: nearly all actives have a fitted effect of over 35% in size
In short: as §2

[8] = qHTS RealTime-Glo MT Cell Viability Assay in HepG2 cells - 0 hour (AID 1224889); note: nearly all actives have a fitted effect of over 50% in size
In short: as §3

[9] = A CellTox Green Cytotoxicity Assay to monitor cytotoxicity in HepG2 cells - 8 hour (AID 1224890); note: nearly all actives have a fitted effect of over 45% in size
In short: as §1

[10] = qHTS assay to identify small molecule antagonists of the estrogen receptor alpha (ER-alpha) signaling pathway using the BG1 cell line in the presence of 0.1 nM 17-beta-estradiol - cell viability counter screen (AID 1259241); note: nearly all actives have a fitted effect of over 40% in size
In short: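 In this screen, hormone-deprived VM7Luc4E2 cells were seeded at 4,000 per well, dosed with compound and 0.1 nM estradiol final, and incubated 22 hr at 37C and 5% CO2; fluorogenic live-cell protease signal reported viability.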

[11] = qHTS assay to identify small molecule antagonists of the androgen receptor (AR) signaling pathway using the MDA cell line in the presence of 0.5 nM R1881 - cell viability counter screen (AID 1259242); note: nearly all actives have a fitted effect of over 45% in size
In short: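 MDA-kb2 cells (MMTV-luciferase, AR/GR responsive) were treated with compounds plus 0.5 nM R1881 (final) for 16 hr at 37C, 0% CO2. Viability was then read in the same wells as live-cell protease fluorescence (CellTiter-Fluor, 30 min).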

[12] = target: Estrogen receptor (Homo sapiens) (UniProt P03372); experiment: qHTS assay to identify small molecule antagonists of the estrogen receptor alpha (ER-alpha) signaling pathway using the BG1 cell line in the presence of 0.1 nM 17-beta-estradiol (AID 1259244); note: nearly all actives have a fitted effect of over 50% in size
In short: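 VM7Luc4E2 cells (endogenous full-length ER-alpha, 4×ERE-luciferase), kept 5 days in phenol red-free, charcoal-stripped FBS medium; 4,000 cells/well. Compounds added with 0.1 nM (final) 17beta-estradiol, 22 hr at 37C; luminescence read with ONE-Glo after 30 min.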

[13] = qHTS assay to identify small molecule HDAC inhibitors (AID 1259364); note: top concentration of the series differs between compounds; nearly all actives have a fitted effect of over 45% in size
In short: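 Wild-type HCT-116 cells, plated overnight at 37 C, exposed to compounds 2 hr at 37 C; luminogenic HDAC-Glo substrate then added 30 min at room temperature. Luminescence reports relative endogenous class I/II HDAC activity.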

[14] = qHTS assay to identify small molecule HDAC inhibitors - cell viability counter screen (AID 1259365)
In short: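 Measured quantity is CellTiter-Glo luminescence from wild-type HCT-116 cells after compound incubation of 2hr at 37C, 5% CO2; reagent developed 30min at room temperature.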

[15] = qHTS assay to identify small molecule agonists of the sonic hedgehog signaling (Shh) pathway - cell viability counter screen (AID 1259366); note: nearly all actives have a fitted effect of over 50% in size
In short: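 In quantitative high-throughput format, 3T3 Gli1-Luc cells were exposed to compounds for 24hr and multiplexed for viability using CellTiter-Fluor, incubated 1hr at 37C before the fluorescence read.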

[16] = qHTS assay to identify small molecule antagonists of the sonic hedgehog signaling (Shh) pathway - cell viability counter screen (AID 1259367); note: nearly all actives have a fitted effect of over 55% in size
In short: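 Seed 3T3 Gli1-Luc cells at 2,000 per well; incubate 4 hr; add compound in DMSO, then conditioned medium; incubate at 37C with 5% CO2; add CellTiter-Fluor after 23 hr; read fluorescence 1 hr later.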

[17] = qHTS assay to identify small molecule agonists of the sonic hedgehog signaling (Shh) pathway (AID 1259368; calls by dose curve;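 note: NIH/3T3-derived 3T3Gli1-Luc cells carrying a stable Gli1-driven firefly luciferase reporter; series mostly up to about 92 µM; nearly all actives have a fitted effect of over 15% in size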)
In short: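 NIH/3T3-derived 3T3Gli1-Luc cells with stably integrated Gli1-driven firefly luciferase, 2,000 cells/well, compounds added after 4 hr. Incubated 24 hr at 37C, 5% CO2; luminescence read after 30 min with luciferase reagent at room temperature.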

[18] = qHTS assay to identify small molecule antagonists of the sonic hedgehog signaling (Shh) pathway (AID 1259369; calls by dose curve; note: nearly all actives have a fitted effect of over 45% in size)
In short: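 NIH/3T3-derived Gli1-Luc reporter cells plated 4 h, dosed with compound, then stimulated with conditioned medium for 24 h at 37 C. Firefly luciferase luminescence read after 30 min with detection reagent at room temperature.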

[19] = target: Androgen receptor (Homo sapiens) (UniProt P10275); experiment: qHTS assay to identify small molecule antagonists of the androgen receptor (AR) signaling pathway using the MDA cell line in the presence of 0.5 nM R1881 (AID 1259243); note: nearly all actives have a fitted effect of over 50% in size
In short: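 MDA-kb2 cells (MMTV-luciferase, responsive to AR and GR) at 3,000/well, rested 5 h at 37C, 0% CO2, then given compounds plus 0.5 nM R1881 (final) for 16 hr. Luciferase read with ONE-Glo after 30 min at room temperature.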

[20] = qHTS assay to identify small molecule phospholipidosis (PLD) inducers (AID 1259344; active = well fitted curve in the direction sought with a large enough effect; an effect the other way counts as inactive or inconclusive)
In short: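 Quantitative HTS in HepG2: compound plus LipidTOX Red dye for 24 h, paraformaldehyde fixation with Hoechst 33342, widefield high-content imaging; amiodarone as positive and DMSO as negative control.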

Measured: Potency

Sequence of Androgen receptor (Homo sapiens) (P10275 whole entry, looked up): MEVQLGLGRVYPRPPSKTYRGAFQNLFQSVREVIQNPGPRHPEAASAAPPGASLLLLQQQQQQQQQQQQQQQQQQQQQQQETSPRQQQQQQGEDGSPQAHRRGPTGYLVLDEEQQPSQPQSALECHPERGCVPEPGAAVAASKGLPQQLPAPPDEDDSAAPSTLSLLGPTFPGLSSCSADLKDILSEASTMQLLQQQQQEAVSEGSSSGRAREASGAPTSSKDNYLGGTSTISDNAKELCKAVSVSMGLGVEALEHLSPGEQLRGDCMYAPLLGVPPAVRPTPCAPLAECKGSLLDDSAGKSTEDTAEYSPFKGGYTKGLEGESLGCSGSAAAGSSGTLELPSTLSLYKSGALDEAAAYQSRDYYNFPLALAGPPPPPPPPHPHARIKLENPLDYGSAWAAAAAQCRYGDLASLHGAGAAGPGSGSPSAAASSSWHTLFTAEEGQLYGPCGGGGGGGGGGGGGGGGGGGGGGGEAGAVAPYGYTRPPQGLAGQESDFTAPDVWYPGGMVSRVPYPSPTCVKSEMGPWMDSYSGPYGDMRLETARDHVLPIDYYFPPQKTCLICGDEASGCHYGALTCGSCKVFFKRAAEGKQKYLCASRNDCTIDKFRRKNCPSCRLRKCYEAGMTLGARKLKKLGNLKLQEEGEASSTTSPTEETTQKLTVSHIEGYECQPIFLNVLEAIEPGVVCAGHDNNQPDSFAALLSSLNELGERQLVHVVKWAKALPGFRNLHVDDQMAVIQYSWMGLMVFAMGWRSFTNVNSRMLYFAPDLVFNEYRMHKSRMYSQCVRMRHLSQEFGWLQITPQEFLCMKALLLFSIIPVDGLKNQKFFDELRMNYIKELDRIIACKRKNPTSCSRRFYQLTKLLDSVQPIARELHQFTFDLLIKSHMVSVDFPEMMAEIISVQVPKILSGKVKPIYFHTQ
Sequence of Estrogen receptor (Homo sapiens) (P03372 whole entry, looked up): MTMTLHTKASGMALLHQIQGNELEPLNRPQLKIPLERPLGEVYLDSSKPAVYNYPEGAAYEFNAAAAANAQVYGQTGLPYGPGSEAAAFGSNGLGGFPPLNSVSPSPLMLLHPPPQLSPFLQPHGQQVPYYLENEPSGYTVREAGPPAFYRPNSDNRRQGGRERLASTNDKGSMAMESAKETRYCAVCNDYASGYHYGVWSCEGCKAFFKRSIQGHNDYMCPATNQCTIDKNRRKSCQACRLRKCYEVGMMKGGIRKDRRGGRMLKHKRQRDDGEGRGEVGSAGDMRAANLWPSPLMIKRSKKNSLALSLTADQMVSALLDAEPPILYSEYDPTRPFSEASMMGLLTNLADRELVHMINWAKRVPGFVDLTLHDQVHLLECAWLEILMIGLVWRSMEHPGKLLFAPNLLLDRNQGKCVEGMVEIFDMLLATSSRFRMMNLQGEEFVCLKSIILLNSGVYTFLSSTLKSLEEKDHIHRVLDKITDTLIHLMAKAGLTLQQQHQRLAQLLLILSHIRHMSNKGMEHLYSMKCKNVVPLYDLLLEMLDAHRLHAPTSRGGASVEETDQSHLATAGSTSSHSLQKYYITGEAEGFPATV

CCCCCCCC=O
not listed: [19] | [20]
inactive: all other assays above

CC(CCl)OP(=O)(OC(C)CCl)OC(C)CCl (centres undefined)
not listed: [19] | [20]
inactive: all other assays above

C=CC(C)CCCC(C)(C)O (centres undefined)
not listed: [19] | [20]
inactive: all other assays above

O=[N+]([O-])c1ccc2nc[nH]c2c1
not listed: [19] | [20]
inactive: all other assays above

CCNC(=S)NCC
not listed: [19] | [20]
inactive: all other assays above

CC(=O)OCc1ccccc1
not listed: [20]
inactive: all other assays above

CC(C)CC(C)O (centres undefined)
not listed: [19] | [20]
inactive: all other assays above

CCO[Si](CCCN)(OCC)OCC
not listed: [19] | [20]
inactive: all other assays above

Nc1nc(N)nc(-c2ccccc2)n1
not listed: [18] | [19] | [20]
inactive: all other assays above

O=C1C(c2[nH]c3ccccc3c2O)=Nc2ccccc21
not listed: [12] | [19]
inactive: all other assays above

CCCCCCO
not listed: [19] | [20]
inactive: all other assays above

CC(=O)Oc1ccc(C)cc1
inactive: all assays above

CC(C)(C)c1cc(Cc2cc(C(C)(C)C)c(O)c(C(C)(C)C)c2)cc(C(C)(C)C)c1O
not listed: [19] | [20]
inactive: all other assays above

CCCCCC(=O)O
not listed: [20]
inactive: all other assays above

CC(C)(Oc1ccc(CCNC(=O)c2ccc(Cl)cc2)cc1)C(=O)O
not listed: [19]
inactive: all other assays above
